Assay [1] in a line: optical density shifts of acrAB sulA E. coli – strain DRC41, OD650, 48 h, E. coli filamentation inducer project, primary screen (AID 1152).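 Note: E. coli MC1000 strain DRC41 lacking acrAB efflux pump and sulA.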 The conditions noted are these: higher = more signal, called active from +8 up or from −8 down.
The nature of assay [2]: probe aLefty1 binding on compound microarray – biochemical, small-molecule microarray, 635/667 nm fluorescence, primary screen (AID 1153).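 Note: score merges spot fluorescence with signal-to-noise ratio from the scanned slide images.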 The note with it: higher = more signal.
Assay [3] in a line: plasmodial surface anion channel blockers, osmotic lysis – cell-based, P. falciparum Indochina, OD700, 1 h, primary screen (AID 1154). The conditions noted are these: P. falciparum Indochina infected RBC osmotic lysis, higher = more signal, called active from +8 up or from −8 down.
Assay [4] is described as follows: plasmodial surface anion channel blockers, osmotic lysis – cell-based, P. falciparum Indochina, OD700, 2 h, primary screen (AID 1155).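 Note: lysis reports solute entry through the parasite surface anion channel PSAC.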 The conditions noted are these: P. falciparum Indochina infected erythrocytes, higher = more signal, called active from +8 up or from −8 down.
The nature of assay [5]: changes in parasitized red cell lysis, either direction – P. falciparum Indochina, OD700, 3 h, PSAC antagonist project, primary screen (AID 1156). The conditions noted are these: P. falciparum-infected erythrocytes, osmotic lysis, higher = more signal, called active from +8 up or from −8 down.
A short description of assay [6]: plasmodial surface anion channel blockers, osmotic lysis – cell-based, P. falciparum Indochina, OD700, 18 h, primary screen (AID 1157). The note with it: P. falciparum Indochina infected erythrocytes, osmotic lysis OD700, 18 h; higher = more signal, called active from +8 up or from −8 down.
Assay [7] in a line: S6 kinase pathway phospho-S6 level changes – cell-based, A549, cytoblot, luminescence, serum-stimulated, primary screen (AID 1158).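 Note: serum-stimulated A549 lung adenocarcinoma cells; signal is phosphorylated S6 detected by cytoblot immunostaining with HRP secondary.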 The note with it: 5 h, higher = more signal.
Assay [8] has as its target NADPH oxidase 2 (Homo sapiens) (UniProt P04839). The assay can be described thus: compounds shifting NOX2 Amplex Red fluorescence – cell-based, HEK293-NOX2, PMA-stimulated, NOX inhibitor project, primary screen (AID 1159). Note: test concentration not given here. The note with it: 45 min, higher = more signal, called active from +8 up or from −8 down.
Assay [9] deals with NADPH oxidase 4 (Homo sapiens) (UniProt Q9NPH5). Briefly: compounds shifting NOX4 Amplex Red fluorescence – cell-based, HEK293-NOX4, tetracycline-induced, NOX inhibitor project, primary screen (AID 1160). The conditions noted are these: HEK293-NOX4, Amplex Red H2O2 fluorescence, 45 min; higher = more signal, called active from +8 up or from −8 down.
Assay [10] concerns the target NADPH oxidase 5 (Homo sapiens) (UniProt Q96PH1). Briefly: compounds shifting NOX5 Amplex Red fluorescence – cell-based, HEK293-NOX5, NOX inhibitor project, primary screen (AID 1161). The note with it: HEK293-NOX5, ionomycin, 45 min, higher = more signal.
Assay [11] can be described thus: compound effects on lung adenocarcinoma cell viability – A549, calcein-AM fluorescence, 48 h, basal, profiling panel (AID 1162). Note: test concentration not given here. The conditions noted are these: higher = more signal.
Assay [12] can be described thus: compound effects on differentiated 3T3-L1 adipocyte viability – cell-based, 3T3-L1 adipocytes, calcein-AM fluorescence, 48 h, basal, profiling panel (AID 1163). Note: test concentration not given here. The conditions noted are these: 3T3-L1 adipocytes viability, higher = more signal.
A short description of assay [13]: compound effects on hepatocellular carcinoma cell viability – HepG2, calcein-AM fluorescence, 48 h, basal, profiling panel (AID 1164). Note: test concentration not given here. The conditions noted are these: higher = more signal.
The nature of assay [14]: compound effects on multiple myeloma cell viability – MM1S, calcein-AM fluorescence, 48 h, basal, profiling panel (AID 1165). Note: test concentration not given here. The conditions noted are these: higher = more signal.
A short description of assay [15]: calcein-AM signal in unstimulated myeloma cells – cell-based, calcein-AM fluorescence, 48 h, PK04 Diversity Set, profiling panel (AID 1166).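 Note: cells grown under basal conditions without added stimulus; test concentration not given here.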 The conditions noted are these: RPMI8226 myeloma viability, higher = more signal.
Assay [16] in a line: JC-1 mitochondrial signal, unstimulated HepG2 cells – cell-based, JC-1 fluorescence, 24 h, 100 nL compound, profiling panel (AID 1167). Note: test concentration not given here. The note with it: HepG2 mitochondrial potential, higher = more signal.
Assay [17] can be described thus: JC-1 mitochondrial signal, unstimulated adipocytes – cell-based, JC-1 fluorescence, 3T3-L1 adipocytes, 24 h, 100 nL compound, profiling panel (AID 1168). Note: test concentration not given here. The note with it: JC-1 mitochondrial fluorescence, higher = more signal, called active from +8 up or from −8 down.
A short description of assay [18]: JC-1 mitochondrial signal, unstimulated myeloma cells – cell-based, JC-1 fluorescence, RPMI8226, 24 h, 100 nL compound, profiling panel (AID 1169). Note: test concentration not given here. The conditions noted are these: JC-1 mitochondrial potential fluorescence, higher = more signal.
Assay [19] in a line: JC-1 mitochondrial signal, unstimulated MM1S myeloma – cell-based, JC-1 fluorescence, 24 h, 100 nL compound, profiling panel (AID 1170). Note: test concentration not given here. The note with it: MM1S mitochondrial potential, higher = more signal.
Assay [20] in a line: resazurin metabolic signal in A549 cells – cell-based, resazurin fluorescence, 24 h, PK04 Diversity Set, profiling panel (AID 1171). Note: test concentration not given here. The note with it: A549 viability, higher = more signal, called active from +8 up or from −8 down. In general terms: Resazurin is reduced to fluorescent resorufin, in cell work by metabolically active cells.

Calls of active or inactive are those of the source.

Chain of NADPH oxidase 2 (Homo sapiens) (P04839 whole entry, looked up): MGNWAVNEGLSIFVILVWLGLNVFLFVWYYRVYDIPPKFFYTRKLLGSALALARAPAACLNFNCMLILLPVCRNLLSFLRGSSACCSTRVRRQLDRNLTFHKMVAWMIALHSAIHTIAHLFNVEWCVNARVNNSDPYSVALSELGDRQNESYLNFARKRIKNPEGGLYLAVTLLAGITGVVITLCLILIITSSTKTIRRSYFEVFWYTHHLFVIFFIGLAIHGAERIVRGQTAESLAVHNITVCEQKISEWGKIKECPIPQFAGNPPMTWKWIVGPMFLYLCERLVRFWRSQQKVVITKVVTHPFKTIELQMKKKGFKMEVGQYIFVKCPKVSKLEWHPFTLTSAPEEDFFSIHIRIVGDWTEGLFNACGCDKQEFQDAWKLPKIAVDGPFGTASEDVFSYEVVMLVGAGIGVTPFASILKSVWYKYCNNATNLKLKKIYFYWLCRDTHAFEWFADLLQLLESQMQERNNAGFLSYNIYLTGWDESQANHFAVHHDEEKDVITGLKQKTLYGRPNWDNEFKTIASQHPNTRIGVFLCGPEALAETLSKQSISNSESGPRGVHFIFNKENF
Chain of NADPH oxidase 5 (Homo sapiens) (Q96PH1 whole entry, looked up): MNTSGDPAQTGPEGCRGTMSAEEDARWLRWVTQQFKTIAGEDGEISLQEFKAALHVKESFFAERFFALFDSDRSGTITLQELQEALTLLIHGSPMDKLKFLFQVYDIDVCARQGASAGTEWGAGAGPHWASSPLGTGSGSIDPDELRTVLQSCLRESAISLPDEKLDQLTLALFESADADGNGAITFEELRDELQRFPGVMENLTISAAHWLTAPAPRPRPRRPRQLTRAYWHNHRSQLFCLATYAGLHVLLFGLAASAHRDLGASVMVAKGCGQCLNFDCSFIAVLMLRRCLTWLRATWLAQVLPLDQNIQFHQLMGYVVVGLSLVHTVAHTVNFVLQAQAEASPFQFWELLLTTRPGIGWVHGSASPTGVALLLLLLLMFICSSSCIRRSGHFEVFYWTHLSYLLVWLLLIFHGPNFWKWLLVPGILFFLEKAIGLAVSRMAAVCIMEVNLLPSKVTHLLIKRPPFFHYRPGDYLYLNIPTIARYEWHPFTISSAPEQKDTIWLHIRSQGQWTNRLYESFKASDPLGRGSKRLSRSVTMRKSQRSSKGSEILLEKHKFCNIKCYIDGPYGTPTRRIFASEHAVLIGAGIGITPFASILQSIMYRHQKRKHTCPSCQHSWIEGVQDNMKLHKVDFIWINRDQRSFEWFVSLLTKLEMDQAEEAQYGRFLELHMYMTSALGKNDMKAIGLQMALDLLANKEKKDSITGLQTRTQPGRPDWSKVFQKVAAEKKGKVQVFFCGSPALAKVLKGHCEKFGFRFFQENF
Chain of NADPH oxidase 4 (Homo sapiens) (Q9NPH5 whole entry, looked up): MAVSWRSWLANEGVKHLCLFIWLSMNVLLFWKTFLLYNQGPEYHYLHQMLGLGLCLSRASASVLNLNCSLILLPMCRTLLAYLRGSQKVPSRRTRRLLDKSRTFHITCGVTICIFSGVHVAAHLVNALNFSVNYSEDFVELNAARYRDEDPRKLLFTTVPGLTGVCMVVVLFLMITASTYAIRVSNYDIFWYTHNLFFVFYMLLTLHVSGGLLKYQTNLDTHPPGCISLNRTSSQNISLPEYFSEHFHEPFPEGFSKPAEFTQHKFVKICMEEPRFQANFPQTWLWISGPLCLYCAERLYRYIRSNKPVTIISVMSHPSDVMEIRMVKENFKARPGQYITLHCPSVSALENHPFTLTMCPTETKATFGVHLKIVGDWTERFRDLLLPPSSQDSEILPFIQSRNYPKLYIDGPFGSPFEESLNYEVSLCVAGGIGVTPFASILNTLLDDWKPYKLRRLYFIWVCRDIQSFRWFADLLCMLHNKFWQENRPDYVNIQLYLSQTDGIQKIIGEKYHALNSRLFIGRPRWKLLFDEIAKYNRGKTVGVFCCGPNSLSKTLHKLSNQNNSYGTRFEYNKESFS

As to `CCc1cc2c(nc1CC)CCN(CCC(C)=NO[C@@H](C)c1cn([C@H](CO)Cc3ccccc3)nn1)C2`, the z-score was 0.0933 (inactive) in assay [1]; 4.48 (inactive) in assay [3]; 0.586 (inactive) in assay [4]; -0.0919 (inactive) in assay [5]; 0.49 (inactive) in assay [6]; 0.434 in assay [7]. Besides, the z-score in assay [8] is -1.4 (inactive); in [9], 0.033 (inactive); in assay [10] it was 0.858; in [11] it was 0.669; in assay [12], 0.367; in assay [13], 1.8. In addition, the z-score in assay [14] is 0.73; in [15], 0.18; in assay [16] it was 2.44; in assay [17], 0.254 (inactive); in assay [18] it was -0.279; in [19], -0.525. Besides, in assay [20], the z-score is 0.0367 (inactive). Besides, the composite z-score in [2] is -0.0011.

`CO[C@@H]1C=CCC(=O)N2CCC[C@H]2C(=O)OC[C@@H](C)C(=O)OC[C@H]1C`: the z-score in assay [1] is 1.12 (inactive); in assay [3], 0.0026 (inactive); in assay [4], 0.155 (inactive); in [5] it was 0.335 (inactive); in assay [6], 0.181 (inactive); in assay [7] it was 0.467. The z-score in assay [8] was -0.805 (inactive); in assay [9] it was 0.766 (inactive); in assay [10], 0.147; in assay [11] it was 0.623; in assay [12] it was 0.244; in assay [13], 1.17. In addition, the z-score in [14] was 0.138; in assay [15], -0.267; in assay [16], 0.848; in assay [17], 0.00578 (inactive); in assay [18], -0.257; in [19], 0.269. Moreover, the z-score in [20] was 0.585 (inactive). In addition, the composite z-score in [2] came out at 0.154.

Regarding `Cc1ccc(S(=O)(=O)n2c3ccccc3c3nnc(C(=O)c4ccccc4)nc32)cc1`, the z-score is 1.04 (inactive) in [1]; 4.4 (inactive) in assay [3]; 0.266 (inactive) in assay [4]; -0.0784 (inactive) in assay [5]; 0.421 (inactive) in assay [6]; 0.479 in assay [7]. Further, the z-score in [8] was -0.0413 (inactive); in [9] it was 0.179 (inactive); in assay [10], -0.341; in assay [11], 1.8; in [12], 0.294; in assay [13], -0.284. The z-score is -0.377 in assay [14]; 0.271 in assay [15]; -2.96 in assay [16]; 0.839 (inactive) in assay [17]; -0.248 in [18]; -0.956 in assay [19]. Further, the z-score in assay [20] was -0.721 (inactive). Besides, in [2], the composite z-score was -0.179.

As for `CO[C@H]1COC(=O)[C@@H](C)COC(=O)[C@H](C)NC(=O)CC=C[C@H]1C`, the z-score in assay [1] is -0.0819 (inactive); in assay [3] it was -0.0875 (inactive); in [4], 0.725 (inactive); in assay [5], 0.76 (inactive); in [6], 0.403 (inactive); in assay [7], -0.144. In addition, the z-score in [8] was 1.72 (inactive); in assay [9], 0.315 (inactive); in assay [10], 0.895; in assay [11], -0.235; in assay [12] it was 0.18; in [13], 0.314. Further, the z-score is 0.0766 in [14]; 0.235 in assay [15]; 0.631 in assay [16]; 0.118 (inactive) in assay [17]; -0.693 in [18]; 0.86 in assay [19]. In addition, the z-score in [20] was 0.488 (inactive). Besides, the composite z-score in assay [2] is -0.0186.

Consider `COC(=O)[C@H](C)NC(=O)CCC1CC(OC(=O)NCCc2ccc(F)cc2)CC2(CCCC(COC(=O)NCc3cccc(C(F)(F)F)c3)O2)O1` (stereo not given in full), for which the z-score in assay [1] was 0.419 (inactive); in assay [3], 9.11 (active); in [4] it was 0.445 (inactive); in assay [5], -0.45 (inactive); in assay [6], 0.125 (inactive); in assay [7], -0.416. For the same molecule, the z-score in assay [8] was 1.23 (inactive); in [9], -1.65 (inactive); in assay [10], -1.14; in [11], -0.925; in assay [12] it was 0.704; in assay [13] it was -1.69. For the same molecule, the z-score in assay [14] is -3.48; in assay [15] it was -0.416; in [16] it was -0.15; in assay [17], -0.835 (inactive); in [18] it was 0.54; in [19], 0.533. Also, the z-score in assay [20] was -0.0257 (inactive). Further, in assay [2], the composite z-score is -0.181.

For the molecule `CCN1C(=O)[C@H]2[C@H]3[C@H](O)[C@H](O)CC(=NOCC(C)C)[C@@H]3CC[C@H]2C1=O`, the z-score in assay [1] was -1.87 (inactive); in [3] it was 0.344 (inactive); in assay [4], 0.365 (inactive); in assay [5] it was 0.456 (inactive); in assay [6], 0.379 (inactive); in assay [7], -0.126. The z-score in assay [8] was 0.603 (inactive); in assay [9], 0.324 (inactive); in assay [10], -0.654; in assay [11] it was -0.556; in assay [12], -0.0239; in assay [13], -0.308. For the same molecule, the z-score in assay [14] was -0.181; in assay [15] it was 0.922; in assay [16] it was -0.501; in [17] it was -0.769 (inactive); in assay [18], 0.788; in [19], 0.0483. Besides, in assay [20], the z-score was -0.0226 (inactive). This molecule also registered a composite z-score in assay [2] of -0.245.

Take `CO[C@H]1COC(=O)[C@@H](C)COC(=O)[C@H](COCc2ccccc2)NC(=O)CC=C[C@H]1C`: the z-score in assay [1] was -1.17 (inactive); in assay [3], -0.262 (inactive); in assay [4], 0.149 (inactive); in assay [5] it was -0.0011 (inactive); in [6] it was 0.156 (inactive); in [7], 0.503. The z-score is -1.95 (inactive) in assay [8]; 0.126 (inactive) in assay [9]; 0.284 in assay [10]; 0.362 in [11]; 0.293 in assay [12]; 0.298 in [13]. Moreover, the z-score is 0.555 in assay [14]; 0.34 in assay [15]; 1.36 in [16]; -0.213 (inactive) in [17]; 0.529 in assay [18]; 2.5 in [19]. Also, the z-score in assay [20] is 0.266 (inactive). The molecule further yielded a composite z-score in [2] of -0.0654.

For `C[C@H]1CC[C@H]2C(=O)OC(CO)CN2[C@@H]1c1ccc(Br)cc1` (stereo not given in full), the z-score was -0.565 (inactive) in assay [1]; 0.382 (inactive) in assay [3]; 0.675 (inactive) in assay [4]; 0.647 (inactive) in assay [5]; 0.223 (inactive) in assay [6]; -0.42 in assay [7]. In addition, the z-score in assay [8] was 0.923 (inactive); in [9] it was -1.15 (inactive); in [10], 0.324; in [11], 0.228; in assay [12] it was 0.764; in [13] it was -0.592. Moreover, the z-score in [14] is -2.22; in assay [15], 0.0966; in assay [16] it was 0.292; in assay [17], -0.18 (inactive); in [18] it was 0.859; in assay [19], 0.23. In addition, the z-score in assay [20] was 0.746 (inactive). The composite z-score in assay [2] is -0.0918.

As to `CCN1C(=O)[C@H]2[C@H]3[C@H](O)[C@H](O)CC(=O)[C@H]3CC[C@H]2C1=O`, the z-score in [1] is 0.115 (inactive); in assay [3], -0.0957 (inactive); in assay [4], 0.143 (inactive); in assay [5] it was -0.669 (inactive); in assay [6], 0.0097 (inactive); in assay [7], -0.276. Moreover, the z-score in assay [8] is -0.676 (inactive); in assay [9], 0.471 (inactive); in assay [10] it was -0.156; in assay [11], 0.0697; in assay [12], 0.015; in [13], -0.0937. The z-score in assay [14] is 0.14; in assay [15] it was -1.17; in assay [16] it was -0.531; in assay [17], -0.386 (inactive); in assay [18], -0.0768; in [19] it was 0.816. The z-score in [20] is 0.26 (inactive). For the same molecule, the composite z-score in assay [2] is -0.0603.

Values taken from PubChem BioAssay.
